Here are results for 39 sequences from the OligoGym collection.
Further: reference of the scale not given here.

The first assay has as its target AWAT2. Description: pooled miR-30 sensor sort-seq; sequence = guide strand. The following applies: shRNA.
TAGACATTACATATTCTCTGAG yielded a sensor-assay potency score (higher = more potent) of 0.0457.
With TTGAGAGGGAAATAATCGCTGT, the sensor-assay potency score (higher = more potent) was -0.0931.
TAAGAATAAGCACAGTGACAGG: the sensor-assay potency score (higher = more potent) was -1.65.
With TCTTGGTGAAGCCACGTCCATA, the sensor-assay potency score (higher = more potent) was -1.6.
Regarding ATAATCGCTGTAGTGTTTCCAC, the sensor-assay potency score (higher = more potent) was -0.0859.
Same read-out and setting: in the case of TTCTTGGGACTATCTCACCAGT it was -1.17; in that of TTAGCCACGATCTCCTGGCTTG, -0.416.
Same read-out and setting: the result for TATTTAGCCACGATCTCCTGGC reads -0.00517; that for ATATTTAGCCACGATCTCCTGG, -0.175.
The same measure, in the same setting: the result for TGAGATACCAAACTTGGTCTTA reads -0.0616; that for TTGACAGCAATCACAGTGGTTG, -0.667; that for ATAAGCACAGTGACAGGCCAGT, -0.973.

The target in a further assay is B3GNT9. Described as above. To be noted: shRNA.
For TGTAGTACTTGCTAGCCCGCGT, the sensor-assay potency score (higher = more potent) was -0.0178.
Regarding TTAATGAGCAGTGGAAACCGCC, the sensor-assay potency score (higher = more potent) is -0.997.
The same measure, in the same setting: in the case of AAGTGGATCTCCTTGAGCGTTA it was -0.755; in that of TTCACGAACACATCTGCGTCGC, 0.331.
Regarding TCGGGTAACTGGAACGCGCGGG, the sensor-assay potency score (higher = more potent) was -0.607.
As to TTAGGTTAAAAAAGGTGTCGTC, the sensor-assay potency score (higher = more potent) was -0.179.
Same read-out and setting: in the case of AAAAACGAAGCGCACGTCGGGG it was -1.1.
With TGCACTACAACCAGCTCACGGT, the sensor-assay potency score (higher = more potent) was -0.863.
With TAGAAAGTGGATCTCCTTGAGC, the sensor-assay potency score (higher = more potent) was -0.561.
Turning to TAGTACTTGCTAGCCCGCGTGC, the sensor-assay potency score (higher = more potent) is -1.22.
As to TCGGGGATGTAGTACTTGCTAG, the sensor-assay potency score (higher = more potent) was -1.49.
The same measure, in the same setting: the result for AATTACGTCACCAGCAAGCAGG reads -1.35.

The next assay deals with BABAM1. The assay is described as above. To be noted: shRNA.
For the sequence TTCTCTGGACAGTTGACCCTTG, the sensor-assay potency score (higher = more potent) came to 0.0913.
TCGATCTTGTGTTTTGTCCGCA returned a sensor-assay potency score (higher = more potent) of 0.0335.
On the same count and under the same terms, the result for ATCGTCTGCACGTTCTCTGTGA reads -0.356; that for TTTCTCTGGACAGTTGACCCTT, 0.0375; that for AAACATATCCTTCCAACTCATC, -1.73.
Consider TTTGTCCGCACGAACATCTCAA, for which the sensor-assay potency score (higher = more potent) is -0.413.
Still for that read-out and setting: in the case of TTATCCATGACAAACTAGGAGT it was -0.739; in that of TTGGCAGTGACATTTCCTCTGA, -0.685.
As to AAACTCGTGGCTTTTGTCGATC, the sensor-assay potency score (higher = more potent) is -1.23.
On the same count and under the same terms, in the case of TATCCTTCCAACTCATCTCCTC it was 0.00157; in that of TTCTGGGAGACATTGAGGGCGT, -0.794.

The next assay concerns the target BARX2. Described as above. To be noted: shRNA.
For the sequence TTGACAAATACTTCTGCTTCTG, the sensor-assay potency score (higher = more potent) was -0.22.
On the same count and under the same terms, in the case of TCCGTCTCTGACTCGCTGCTGG it was -0.99.
In the case of TTTCTCAAAGTAATCGCAGGTC, the sensor-assay potency score (higher = more potent) is 0.887.
On the same count and under the same terms, in the case of TGTTCCGTCTCTGACTCGCTGC it was -0.452.
